Screens (PubChem)
BLM inh: inhibitors of human Bloom syndrome helicase BLM; 0.2% of 350,000 active; Potency, µM (series often up to 56.1 µM), for inactives: top-dose activity change, negative = inhibition, actives largely listed as inhibitors; AID 2528; recombinant BLM DNA unwinding, fluorescence dequenching;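 note: potency is the fitted concentration of half-maximal effect; plate controls were vehicle for no effect and no enzyme for full effect; nearly all actives have a fitted effect of over 35% in size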
FEN1 inhibitor: blocks human flap endonuclease 1; Recombinant FEN1 flap cleavage, fluorescence, 15 min; 0.35% of 390,000 active; P39748; Potency, µM (series often up to 114 µM), inactives show at the highest dose activity change, negative = inhibition, usual class: inhibitors; note: potency is the fitted concentration of half-maximal effect; nearly all actives have a fitted effect of over 65% in size
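FEN1 at 10 nM preincubated with compounds 15 min at room temperature, then flap DNA substrate added at 50 nM final. Signal read at 0 and 15 min; concentration-response fitted with four-parameter Hill equation.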
APEX1 inh: inhibitors of human APE1 endonuclease | recombinant APE1, TAMRA/BHQ-2 abasic DNA cleavage fluorescence | Potency, µM (top dose mostly 65.8 µM), inactives show top-dose activity change, negative = inhibition, hits mostly inhibitors | 0.35% of 350,000 active | AID 2517;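 note: potency is the fitted concentration of half-maximal effect; plate controls were vehicle for no effect and reference inhibitor for full effect; nearly all actives have a fitted effect of over 55% in size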
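APE1 at 0.75 nM preincubated 15 min at room temperature with compound. Reaction then started with 50 nM double-stranded THF-abasic substrate labelled with TAMRA/BHQ-2, and 525/598 nm fluorescence read kinetically. Activity taken as third-minus-first read difference, normalized to DMSO and NSC13755 controls.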
PI5P4Ka inh: blocks human PI5P4K alpha kinase activity; P48426; PI5P4Kalpha enzyme, ADP-Glo luminescence, 60 min; hits give low values; max response, %; 1.2% of 330,000 active; active = max response of -50% or lower; inconclusive = between -30% and -50%; inactive = -30% or higher; note: value at the top dose of about 77 µM
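ADP-Glo luminescence end-point after a 60 min room-temperature kinase reaction. PI5P4Kalpha and substrate in HEPES pH 7.4 buffer with EGTA, 0.1% CHAPS and 5% DMSO; ATP at 5 microM final.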
RECQ1 inh: RECQ1 (human) helicase inhibition; RECQ1 DNA unwinding, red fluorescence kinetic read; Potency, µM (titrated, usually from 57.3 µM), for inactives: at the top dose activity, negative = inhibition, usual class: inhibitors; 0.54% of 240,000 active; AID 2549;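 note: potency is the fitted concentration of half-maximal effect; plate controls were vehicle for no effect and no enzyme for full effect; nearly all actives have a fitted effect of over 30% in size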
Target sequence (P46063 whole entry, looked up): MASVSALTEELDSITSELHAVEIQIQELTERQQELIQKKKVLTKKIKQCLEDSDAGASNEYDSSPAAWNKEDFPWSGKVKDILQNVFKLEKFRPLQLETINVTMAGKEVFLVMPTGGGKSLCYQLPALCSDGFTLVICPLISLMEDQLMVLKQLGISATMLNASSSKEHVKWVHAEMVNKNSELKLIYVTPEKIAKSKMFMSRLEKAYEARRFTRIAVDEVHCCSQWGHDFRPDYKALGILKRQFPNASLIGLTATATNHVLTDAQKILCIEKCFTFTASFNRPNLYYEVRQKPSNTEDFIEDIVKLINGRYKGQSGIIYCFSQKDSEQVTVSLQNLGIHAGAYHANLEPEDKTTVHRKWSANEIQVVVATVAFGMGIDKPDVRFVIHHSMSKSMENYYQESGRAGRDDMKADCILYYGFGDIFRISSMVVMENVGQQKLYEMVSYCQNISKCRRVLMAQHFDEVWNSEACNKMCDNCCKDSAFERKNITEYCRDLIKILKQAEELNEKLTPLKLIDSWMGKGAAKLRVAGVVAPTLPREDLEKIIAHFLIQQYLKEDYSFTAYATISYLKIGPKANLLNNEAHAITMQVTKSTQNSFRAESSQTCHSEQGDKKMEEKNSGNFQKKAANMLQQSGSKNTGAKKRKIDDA
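50 nM RECQ1T1 preincubated 15 min with compound in Tris pH 8.0 buffer with MgCl2, DTT, Tween-20 and 2.5 ug/ml poly(dI-dC); started with 200 nM TAMRA/BHQ-2 forked duplex and 2 mM ATP. Unwinding read as fluorescence (525/598 nm), two reads 2 h apart.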
GCN5L2 inh: blocks human GCN5L2 histone acetyltransferase. AID 504327. 0.21% of 390,000 active. GCN5L2 HAT assay, ThioGlo1 CoA-SH fluorescence. Potency, µM (series often up to 58.9 µM), inactives show at the highest dose activity change, negative = inhibition, actives largely listed as inhibitors; note: potency is the fitted concentration of half-maximal effect
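Free CoA generated was detected with ThioGlo1 (50uM) fluorescence at Ex340nm/Em540nm, read immediately and after 20 min at room temperature. Enzyme, 20 nM in HEPES pH 7.5 buffer, saw compounds 15 min before adding 75uM H3(1-25) peptide and 70uM acetyl-CoA.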
An asterisk follows results filed as active; i = inactive; ? = inconclusive; nt = no result shown; ! = repeats disagree; [ ] = dose if it differs, or a comment. An excerpt weighted towards active compounds, which were near 1.5% of everything screened. Unless noted, calls come from the whole dose curve; as a rule, active = well fitted curve in the direction sought with a large enough effect; inconclusive = small, poorly fitted or top-dose-only effect, or another doubt; inactive = no such curve, though single readings can be large; an effect the other way counts as inactive or inconclusive. Unless noted, % is set by controls: 0 for no effect and ±100 for the full control effect.

SMILES | BLM inh | FEN1 inhibitor | APEX1 inh | PI5P4Ka inh | RECQ1 inh | GCN5L2 inh
Cc1ccc(OCCOc2cccc(C=C3C(=O)NC(=O)NC3=O)c2)cc1 | -6% | -18% | 6% | -78* | nt | 32%
On1ccccc1=S | nt | ? | 7% | -100* | nt | 13µM*
Cc1cccc2c3c(ccc12)C1=C(C(=O)C3=O)[C@@H](C)CO1 | -10% | nt | -3% | nt | 14% | -8%
CC/C(=N\Nc1ccccc1)c1c(O)n(C)c(=O)n(C)c1=O | 1% | -8% | 3% | -5 | -18% | 28%
Cc1cc(O)c2c(c1)C(=O)C13C(=C2O)C(=O)[C@H]2[C@@H](O)[C@@H]1[C@H]1[C@H](O)[C@@H]3C(=O)C3=C(O)c4c(O)cc(C)cc4C(=O)C312 (some centres not stated) | nt | ? | -40% | -53* | nt | -9%
Cc1cccc2c1=NC(=O)/C(=C/c1c(O)[nH]c(=O)[nH]c1=O)C=2 | 5% | -11% | -2% | -54* | -2% | -6%
CN(C)c1ccc(/C=C/c2cc[n+](C)c3ccccc23)cc1 | 7% | 35µM* | 2% | -26 | 16% | 38%
CC(C)N1C(=O)/C(=C/C=C/c2ccco2)C(=O)N(Cc2ccco2)C1=O | ? | 56µM* | ? | -69* | 10µM* | ?
COc1ccc(N2C(=O)/C(=C/C=C/c3ccccc3[N+](=O)[O-])C(=O)NC2=S)cc1 | 28µM* | ? | 15% | -91* | 35µM* | ?
O=C(O)c1ccccc1O | -3% | 7% | -6% | -1 | -3% | ?
Clc1ccc(C(c2ccccc2Cl)C(Cl)(Cl)Cl)cc1 (configuration not stated) | nt | nt | 12% | nt | -17% | nt
O=C(Cl)c1ccccc1F | nt | nt | -5% | nt | 1% | nt
COc1ccc(CC2c3cc(OC)c(OC)cc3CCN2C)cc1O (configuration not stated) | -8% | 15% | -2% | 3 | i | -3%
N#CC(Cl)Cl | nt | nt | 3% | nt | -2% | nt
N#C/C(=C\c1ccc(O)c(O)c1)C(N)=S | ? | nt | 13µM* | nt | 5.6µM*! | nt
COc1ccc(N2C(=O)/C(=C/c3ccc(N(C)C)o3)C(=O)NC2=S)cc1 | -2% | 14% | 1% | 0 | nt | -7%
C[N+]1([O-])[C@@H]2CC(OC(=O)[C@@H](CO)c3ccccc3)C[C@@H]1[C@H]1O[C@H]12 (some centres not stated) | -11% | nt | nt | nt | -7%[25.9 µM] | 10µM*!
CCC(Cl)[N+](=O)[O-] (configuration not stated) | nt | nt | 0% | nt | -5% | nt
c1cc(OCC2CO2)cc(OCC2CO2)c1 (configuration not stated) | nt | nt | ? | nt | -2% | nt
CC(=O)NNc1ccccc1 | nt | nt | -4% | nt | 0% | nt
CC1=C(O)C(=O)C=C2C1=CC=C1[C@]2(C)CC[C@@]2(C)C3C[C@](C)(C(=O)O)CC[C@@]3(C)CC[C@@]12C (some centres not stated) | -18% | nt | -1% | nt | -12% | 13µM*
N#CSCSC#N | nt | nt | ? | nt | -10% | nt
Cc1cnc2c(C(=O)O)c(Cl)ccc2c1 | 2% | nt | -4% | nt | -7% | 5%
Cc1cc(C)cc(N2C(=O)/C(=C\c3ccc(N4CCN(C)CC4)o3)C(=O)NC2=S)c1 | -8% | ? | 0% | -9 | -29% | 4%
O=C(O)c1cccc(Cl)c1 | nt | nt | -1% | nt | 1% | nt
SMILES | BLM inh | FEN1 inhibitor | APEX1 inh | PI5P4Ka inh | RECQ1 inh | GCN5L2 inh
COc1ccccc1C=C1C(=O)NC(=S)NC1=O | nt | -1% | nt | -86* | nt | nt
Cn1c(O)c(/C=C2\C=c3ccccc3=NC2=O)c(=O)n(C)c1=O | -11% | 0% | 19% | -8 | nt | -5%
COc1ccc(N2C(=O)NC(=O)/C(=C\c3cn(C)c4ccccc34)C2=O)cc1 | -6% | 13% | -12% | -5 | nt | -27%
C[C@H](CCC(=O)O)[C@H]1CC[C@H]2[C@@H]3CC[C@@H]4C[C@H](O)CC[C@]4(C)[C@H]3CC[C@]12C | ? | ? | ? | -4 | -29% | 25µM*!
O=C1C=Cc2ccccc2C1=O | -1% | nt | ? | nt | 28µM* | 28µM*
O=C(O)c1cc[c]([Hg][Cl])cc1 | nt | 25µM* | 17% | -58* | -9% | 0.25µM*
OC(c1ccc(Cl)cc1)(c1cncnc1)c1ccccc1Cl (configuration not stated) | -4% | nt | -1% | nt | -16% | 27%
O=[N+]([O-])c1cc(S(=O)(=O)c2ccc(O)c([N+](=O)[O-])c2)ccc1O | 40% | ? | ? | -64* | -15% | -3%
C/C(=N\NC(=S)Nc1ccccc1)c1c(O)n(C)c(=O)n(C)c1=O | 3% | 14% | -2% | -53* | 9% | 3%
CC(=O)[O][Hg][c]1ccccc1 | 5% | nt | 26% | nt | 9% | ?
O=C1NC(=O)N(Cc2ccco2)C(=O)/C1=C/c1ccc(-c2cccc([N+](=O)[O-])c2)o1 | ? | ? | 28µM* | -80* | ? | 20µM*
CC(C)(O)C1O[C@H]2CC[C@@]3(C)[C@@](O)(CC[C@H]4Cc5c([nH]c6ccccc56)[C@@]43C)C2=CC1=O (some centres not stated) | nt | nt | -3% | nt | -12% | -27%
CCc1ccc(-n2c(O)c(/C=N/N3CCCCC3c3cccnc3)c(=O)[nH]c2=O)cc1 (configuration not stated) | 3% | 17% | 6% | 4 | -3% | -6%
O=S(=O)(O)F | nt | nt | 4% | nt | -1% | nt
NC(N)=Nc1ccc2[nH]c3c(c2c1)C[C@@]1(O)[C@H]2Cc4ccc(O)c5c4[C@@]1(CCN2CC1CC1)[C@H]3O5 | nt | 50µM* | 20% | ? | -3% | 3.5µM*
O=C1NC(=O)N(Cc2ccc(F)cc2)C(=O)/C1=C\c1ccc(N2CCCC2)cc1 | -27% | ? | -3% | -59* | -28% | -29%
CC1=C[C@@H]2c3cccc4[nH]cc(c34)C[C@H]2N(C)C1 | -1% | ? | ? | 3 | -20% | 25%
CN1C(=O)C(=Cc2ccc(OCC(=O)Nc3ccccc3)cc2)C(=O)N(C)C1=O | 2% | -1% | 1% | -3 | nt | -6%
CC(=O)[O-].CC(=O)[O-].O.O.[Cd+2] | nt | nt | 0.79µM* | nt | -22% | nt
CCN(CC)S(=O)(=O)c1ccc(NN=C(C#N)C#N)cc1 | -23% | -2% | 0% | -58* | 13% | -24%
